An excerpt weighted towards active compounds, which were near 4.8% of everything screened.
DAX1 inh-1: DAX1 (NR0B1) inhibition, primary screen. HEK293T StAR-luciferase reporter, SF-1/DAX-1 repression relief. inhibition, % at 6.8 µM. 370,000 compounds, 1.1% hits. AID 652010;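 active = inhibition above the mean over all tested compounds plus 3 SD, cut at about 3.6% in these data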;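 note: higher inhibition means more luminescence from relief of DAX-1 repression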
hgDAF-12 ag: agonists of H. glycines DAF-12 nuclear receptor; 370,000 compounds, 1.8% hits; HEK293 GAL4-hgDAF12 UAS-luciferase reporter, agonist luminescence; normalized to butyrate control; activation, % at 6.8 µM;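 active = activation above a cutoff set at the mean of all screened compounds plus 3 SD, cut at about 10% in these data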
DAX1 inh-2: inhibits human nuclear receptor DAX1. inhibition, % at 6.75 µM. P51843. AID 504766. HEK293 Gal4-DAX1 luciferase reporter, luminescence. 340,000 compounds, 0.99% hits;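 active = inhibition above the mean over all tested compounds plus 3 SD, cut at about 4.2% in these data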;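 note: inhibition shows as a rise in luminescence from relieved DAX1 repression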
NR1D1 modulator: Rev-erb alpha (human) modulation; 370,000 compounds, 0.79% hits; activity, % at 10 µM; P20393; Rev-erbα–FITC-DNA binding, fluorescence polarization, 90 min; AID 1259318;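 active = activity above about 14%, limit read from the data; passing the limit was not always enough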
Target sequence (P20393 whole entry, looked up): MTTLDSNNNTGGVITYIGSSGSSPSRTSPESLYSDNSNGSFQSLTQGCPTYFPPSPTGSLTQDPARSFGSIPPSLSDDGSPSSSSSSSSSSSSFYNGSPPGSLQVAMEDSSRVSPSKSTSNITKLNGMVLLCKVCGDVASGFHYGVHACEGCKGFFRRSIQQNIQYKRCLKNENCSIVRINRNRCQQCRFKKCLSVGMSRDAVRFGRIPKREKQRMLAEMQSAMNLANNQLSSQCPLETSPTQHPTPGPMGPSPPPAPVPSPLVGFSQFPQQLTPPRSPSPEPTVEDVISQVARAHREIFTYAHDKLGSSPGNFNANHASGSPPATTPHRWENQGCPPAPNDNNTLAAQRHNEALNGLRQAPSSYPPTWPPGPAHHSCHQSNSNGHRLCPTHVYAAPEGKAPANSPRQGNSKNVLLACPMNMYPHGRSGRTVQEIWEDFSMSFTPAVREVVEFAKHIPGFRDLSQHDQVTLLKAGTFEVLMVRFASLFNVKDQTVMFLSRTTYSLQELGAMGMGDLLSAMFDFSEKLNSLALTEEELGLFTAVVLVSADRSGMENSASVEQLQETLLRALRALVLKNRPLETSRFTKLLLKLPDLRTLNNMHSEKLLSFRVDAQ
ssDAF12 agonist: activates DAF-12 receptor from parasite S. stercoralis; 370,000 compounds, 1% hits; activation, % at 6.8 µM; AID 652126; HEK293 ssDAF-12/GRIP1 lit1-tk-luc reporter, luminescence; % of 3 µM dafachronic acid response;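 active = activation above the mean over all tested compounds plus 3 SD, cut at about 0.9% in these data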
hcDAF-12 act: activates DAF-12 receptor from parasite H. contortus; AID 652067; 370,000 compounds, 1.4% hits; HEK293 hcDAF-12 lit1-tk-luc reporter, luminescence; 0% DMSO, 100% Δ7-dafachronic acid; activation, % at 6.8 µM;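 active = activation above the mean of all tested compounds plus 3 SD, cut at about 5.5% in these data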
NR1D1 mod conf: Rev-erb alpha (human) modulation, hit confirmation | shares compounds with NR1D1 modulator | Rev-erb alpha FITC-DNA binding, fluorescence polarization, 90 min | activation, % at 25 µM | 3,000 compounds, 61% hits | AID 1259319;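 active = activation at or above a set limit, or at least 3 SD above the negative control mean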
RORg DNA counter: affects RORgamma DNA binding in a Rev-erb alpha counter-screen. shares compounds with NR1D1 modulator. purified RORgamma protein-FITC-DNA binding, fluorescence polarization. IC50, µM. 910 compounds, 8% hits. AID 1259320;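 active = Compounds whose fitted half-maximal concentration for disrupting protein-DNA binding is below 10 micromolar; the record names Rev-erb in its text, so the target is in doubt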
Of the large screens only hits and unclear results are named; the others gave an inactive call (follow-up assays come after a bar, where shown).

C#CCNC(=O)C[C@H]1C[C@@]2(C(=O)OC)C(=C[C@H](C(C)(C)C)O[C@@H]2C)N(Cc2ccco2)C1=O	none (no result: DAX1 inh-2)
COc1cccc(NC(=O)N(C)C[C@H]2OCc3ccccc3-c3c(n(C)c4ccccc34)C(=O)N([C@H](C)CO)C[C@H]2C)c1	none (no result: DAX1 inh-2)
Cc1c(C)c2ccc(OCC(=O)Nc3ccc(S(N)(=O)=O)cc3)c(C)c2oc1=O	NR1D1 modulator 25.3 | NR1D1 mod conf inactive
COC(=O)C1=C(C)N(C)C(=NCc2ccc(OC)cc2)NC1c1cccc(Cl)c1 (stereo not drawn)	none (no result: DAX1 inh-2)
C[C@H](O)[C@@H]1C(=O)N2CCc3c([nH]c4c(-c5ccccc5)cccc34)[C@@H]2C[C@@H]1N(C)C(=O)/C=C/c1ccccc1	none (no result: DAX1 inh-2)
COCC(=O)N(c1ccc(C(C)(C)C)cc1)C(C(=O)NC(C)(C)C)c1cccnc1 (stereo not drawn)	none (no result: DAX1 inh-1, DAX1 inh-2)
O=c1c2cc(F)ccc2[nH]c(=S)n1Cc1ccc(F)cc1	NR1D1 modulator 57.0 | NR1D1 mod conf 17.3
COCc1cc(N2CCN(C(=O)OC(C)(C)C)C[C@H]2C)ccc1Br	none (no result: DAX1 inh-2)
NS(=O)(=O)c1ccc(CCn2c(=S)[nH]c3ccc(F)cc3c2=O)cc1	NR1D1 modulator 58.1 | NR1D1 mod conf 39.7 | RORg DNA counter inactive
N#Cc1ccc(C(=O)Oc2coc(CSc3ncccn3)cc2=O)cc1	none (no result: DAX1 inh-1, DAX1 inh-2)
CCc1nnc(NC(=O)CSc2nnc(-c3ccccc3NC(=O)c3ccccc3)o2)s1	NR1D1 modulator 28 | NR1D1 mod conf inactive
C[C@@H]1COc2cc(NCCCN3CCOCC3)ccc2S(=O)(=O)N1	none (no result: DAX1 inh-2)
Nc1nc2c(c(=O)[nH]1)N(C=O)C(CNc1ccc(C(=O)N[C@@H](CCC(=O)O)C(=O)O)cc1)CN2 (stereo partly drawn)	none (no result: DAX1 inh-1, hgDAF-12 ag, DAX1 inh-2, ssDAF12 agonist, hcDAF-12 act)
c1ccc(-c2nc3ccccc3c3nc4ccccc4n23)cc1	NR1D1 modulator 22 | NR1D1 mod conf inactive
O=[N+]([O-])c1cccc(C2=Nn3c(nnc3-c3ccccc3)SC2)c1	none (no result: DAX1 inh-2)
O=C(OCCN1CCN(C2CN(Cc3cn(Cc4ccccc4F)nn3)S(=O)(=O)C2)CC1)c1cc2ccccc2o1 (stereo not drawn)	none (no result: DAX1 inh-2)
Nc1ncnc(N)c1NC(=O)c1ccccc1	none (no result: DAX1 inh-2)
O=c1c2ccccc2[nH]c(=S)n1Cc1ccc2c(c1)OCO2	NR1D1 modulator 37.7 | NR1D1 mod conf 47.5 | RORg DNA counter inactive
CC(C)CNc1cccc2c1S(=O)(=O)N[C@@H](C)CO2	none (no result: DAX1 inh-2)
CCOC(=O)c1oc2ccccc2c1NC(=O)COc1cccc(OC)c1	NR1D1 modulator 23 | NR1D1 mod conf inactive
CN(C)C=Nc1nc2c(Br)ccc(Br)c2cc1C(=O)NCC(C)(C)C	NR1D1 modulator 23.2 (no result: DAX1 inh-2) | NR1D1 mod conf 40.0 | RORg DNA counter inactive
CCCCCCCCN1C(=O)[C@@H](CC(=O)N2CCCCC2)C[C@@]2(C(=O)OC)C1=C[C@H](C1CCCC1)O[C@@H]2C	none (no result: DAX1 inh-2)
O=C(N[C@H](Cc1ccccc1)C(=O)N1CCN(CC(=O)N2CCCC2)CC1)[C@H]1O[C@@H](n2ccc(=O)[nH]c2=O)[C@H](O)[C@@H]1O	none (no result: DAX1 inh-2)
O=C(CSc1ncnc2c1oc1ccccc12)Nc1cccc(C(F)(F)F)c1	none
COC(=O)c1ccc(CSc2ncnc3c2oc2ccccc23)o1	NR1D1 modulator 147 | NR1D1 mod conf 144 | RORg DNA counter inactive
Cc1cnc(NC(=O)c2cc3c(C)nn(-c4ccccc4)c3s2)s1	NR1D1 modulator 40.4 | NR1D1 mod conf 35.2 | RORg DNA counter inactive
O=C(/C=C(\Nc1ccc(Br)c(F)c1)c1ccccc1)c1ccccc1	none (no result: DAX1 inh-2)
CCc1nnc2sc(-c3ccc(NC(=O)c4ccco4)cc3)nn12	none
O=C1CC(N2CCCC2)=NC(=O)N1c1ccc(Br)cc1	none (no result: DAX1 inh-2)
COc1ccc2nc(N/C(N)=N/C(=S)Nc3c(C)cccc3C)nc(C)c2c1	none
C[C@@H]1OC(C2CCCCC2)N(C)[C@H]2C[C@H]3c4[nH]c5cccc(-c6cccc(F)c6)c5c4CCN3C(=O)[C@@H]12 (stereo partly drawn)	none (no result: DAX1 inh-2)
COc1cc(OC)cc(-c2c(-c3cccs3)c3cc(-c4ccc(N(C)C)nc4)ccc3n2C)c1	NR1D1 modulator 24 | NR1D1 mod conf inactive
Cc1cc2oc(=O)cc(COC(=O)c3n[nH]c4ccccc34)c2cc1C	NR1D1 modulator 23 | NR1D1 mod conf inactive
CN(c1ccc(NC(=O)Cc2cn(C)c3ccccc23)cc1)c1ccccn1	none (no result: DAX1 inh-2)
CCCc1nc2c(c(=O)c3ccccc3n2C)c(=O)n1-c1ccc(F)cc1	none

Assay outcomes as filed in PubChem BioAssay.
